Assay results reported in PubChem BioAssay AID743397 (Broad Institute, 2014).
In all, about 340,000 compounds went through this assay and about 330 (0.097%) were called active. The sample holds actives, similar compounds and a random draw of the others, so the mix is not that of the screen.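 The calls were made as follows: active = mean replicate inhibition of at least 30% and at least 1% of replicates passing that level; inconclusive = only one of the two criteria is met; inactive = neither criterion is met.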

system: Voltage-dependent L-type calcium channel subunit alpha-1D (CaV1.3) ICDI/IQ interaction; assay: Primary screen for inhibitors of IQ motif and Ca2+-dependent inactivation inhibitor domain binding in CACNA1D, Förster resonance energy transfer in living cells, single-concentration test (AID 743397); conditions: HEK cells, CFP/YFP FRET ICDI-IQ, plate reader, 10 min; at 12.3 µM; stronger effect = higher value; percent FRET-ratio fall versus neutral wells;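 also: 0% = median of the neutral control wells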

SMILES | inhibition
COc1cccc(-c2cc(CNC(=O)[C@@H](Cc3ccccc3)NC(=O)[C@H]3O[C@@H](n4cnc(C(N)=O)n4)[C@H](O)[C@@H]3O)no2)c1 | -2.93% (inactive)
COc1cccc(NC(=O)N(C)C[C@@H]2OCc3cn(nn3)CCCC(=O)N([C@@H](C)CO)C[C@H]2C)c1 | -4.88% (inactive)
COc1ccccc1CCn1cnc(-c2ccccc2)c1C(C)C | -7.51% (inactive)
N#Cc1c(N)sc2c1CCN(C(=O)OCc1ccccc1)C2 | -7.05% (inactive)
CCN(CC)CCOCCOc1ccc(Cl)c2ccccc12 | -5.65% (inactive)
COc1cccc(CC(=O)N2CCN(C(=O)C(=O)c3cccc(C(F)(F)F)c3)CC2)c1 | -9.3% (inactive)
Nc1ncnc2c1ncn2[C@@H]1O[C@H](C(=O)N[C@@H](CCc2ccccc2)C(=O)NCC(=O)N2CCOCC2)[C@@H](O)[C@H]1O | -4.61% (inactive)
CC(=O)N1C[C@@H](CO)[C@@H](N(C)C(=O)C(C)(C)C)C[C@H]1c1ccccc1Br | -3.95% (inactive)
O=C(Nc1c(Cl)c(C2CC2)nn1-c1ccccc1)C(Cl)(Cl)Cl | -4.55% (inactive)
CC(=O)NC(=S)NNC(=O)c1ccc(Br)cc1 | 74.6% (active)
C[C@H]1[C@H](c2ccccc2)Oc2cc(Br)ccc2S(=O)(=O)N1Cc1cccc(F)c1 | -4.74% (inactive)
CCCCCn1c(=O)c(C(=O)OCC)c(Cl)c2ccccc21 | -4.21% (inactive)
Cc1ccc(N)cc1CN1CCN(c2ncc(Cc3ccccc3)cn2)CC1 | -2.7% (inactive)
O=C(NS(=O)(=O)c1cccs1)[C@H]1O[C@@H](n2ccc(=O)[nH]c2=O)[C@H](O)[C@@H]1O | -3.64% (inactive)
Cc1nc2c(OCc3ccc(Cl)cc3)cccn2c1N(C)Cc1cccs1 | -6.54% (inactive)
O=C1[C@@H](c2ccccc2)[C@@H](c2ccccc2)N1c1ccccc1 | -7.31% (inactive)
CCOC(=O)c1oc2c(CN3CCN(CCO)CC3)c(O)c(CC)cc2c(=O)c1-c1nc2ccccc2s1 | 37% (active)
Cc1nc2c(OCc3ccc(Cl)cc3Cl)cccn2c1N(C)CC1CC1 | -6.39% (inactive)
CC(C)C[C@H](NC(=O)CC1CCCC1)C(=O)N1CCC[C@H]1C(=O)NCc1ccccc1 | -8.63% (inactive)
CCOC(=O)N1CCN(C(=O)C[C@H]2C[C@@]3(C(=O)OC)C(=C[C@H](C4CCCC4)O[C@@H]3C)N(Cc3ccccc3)C2=O)CC1 | -8.9% (inactive)
COC(=O)[C@]12C[C@H](CC(=O)NCc3ccc(C)o3)C(=O)N(CCC3=CCCCC3)C1=C[C@H](C(C)(C)C)O[C@@H]2C | -11.3% (inactive)
CCCCCCCCCOC1OC(CO)C(O)C(O)C1NC(C)=O (configuration not stated) | -5.79% (inactive)
CCCCC(=O)Nc1ccc(C(=O)Nc2cc(C(F)(F)F)ccc2Cl)cc1 | -17.6% (inactive)

SMILES | inhibition
C=CC1=CCN(S(=O)(=O)C(C)(C)C)[C@@H]1CCO | -4.63% (inactive)
Cn1c(=O)[nH]c(=O)c2c1nc(N1CCN(CCO)CC1)n2CCSc1nc2ccccc2s1 | -4.96% (inactive)
COC(=O)C1=C(C)N(Cc2ccccc2C(F)(F)F)C(=NCc2ccc(C(F)(F)F)cc2)NC1c1ccc(F)cc1 (configuration not stated) | -9.8% (inactive)
CCCCCc1c(-c2ccc(OC)c(OC)c2)ncn1CCc1ccccc1OC | -11% (inactive)
O=C(Nc1ccc(C(F)(F)F)cc1)c1cccc(-n2cnnn2)c1 | -5.18% (inactive)
CCCCCCCCN1C(=O)[C@@H](CC(=O)NCCCC)C[C@@]2(C(=O)OC)C1=C[C@H](C(C)(C)C)O[C@@H]2C | -9.75% (inactive)
CC(=O)c1ccc(-c2cnc3c(NC=O)cc(-c4cccc(NS(C)(=O)=O)c4)cn23)cc1 | -5.47% (inactive)
CC(C)(C)C(c1nc2ccccc2[nH]1)n1c(Cc2csc3ccccc23)nc2ccccc21 (configuration not stated) | -10% (inactive)
COc1cccc(N2CCN(C(=O)C3CCCN(S(=O)(=O)c4cnc[nH]4)C3)CC2)c1 (configuration not stated) | 46.8% (active)
COc1ccc(C2C3=C(CCCC3=O)N(CC(=O)O)C3=C2C(=O)CCC3)cc1 | 111% (active)
COC(=O)c1cc2c(c3c4cc(F)ccc4n(S(=O)(=O)c4ccccc4)c13)C(=O)N(Cc1ccccc1OC)C2 | -8.18% (inactive)
CCCCc1c(-c2ccc(Cl)cc2)ncn1CCc1ccccc1OC | -10.1% (inactive)
CCOC(=O)CNC(=O)N(C)[C@H]1C[C@H]2c3[nH]c4c(-c5ccc6c(c5)OCO6)cccc4c3CCN2C(=O)[C@H]1[C@H](C)O | -2.88% (inactive)
CCOCCn1c(-c2ccccc2)nc2ccccc21 | -20.2% (inactive)
CCOCCCNc1c(CC)c(C)c(C#N)c2nc3ccccc3n12 | 61% (active)
COc1ccc(C2CC(c3cccs3)=NN2C(=O)CSc2nnc(N)s2)cc1OC (configuration not stated) | -6.31% (inactive)
CC[C@H](NC(=O)[C@H](Cc1ccccc1)NC(=O)[C@H]1O[C@@H](n2cnc3c(=O)[nH]c(N)nc32)[C@H](O)[C@@H]1O)c1ccccc1 | -7.74% (inactive)
CC(C)CNc1cccc2c1S(=O)(=O)N[C@H](C)CO2 | -7.79% (inactive)
CC(=O)C1=C(C)N(Cc2ccc(Cl)cc2)C(=S)NC1c1ccc(F)cc1 (configuration not stated) | -2.53% (inactive)
COCc1cc(N2CCN(C(=O)OC(C)(C)C)C[C@@H]2C)ccc1N1CCN(Cc2ccccc2)[C@H](C)C1 | -8.69% (inactive)
COc1ccc(SSc2ccc(OC)cc2C(=O)O)c(C(=O)O)c1 | -2.9% (inactive)
C=CC[C@]12C[C@@]3(O[C@H](c4ccc(C(F)(F)F)cc4)N=C3C[C@H](c3ccc(OC)cc3)[C@H]1C)N(C1CCN(Cc3ccccc3)CC1)C2=O | -3.62% (inactive)
COC(=O)[C@]12C[C@H](CC(=O)N3CCN(C(=O)C4CC4)CC3)C(=O)N(Cc3ccc4c(c3)OCO4)C1=C[C@H](C(C)(C)C)O[C@@H]2C | -7.42% (inactive)

SMILES | inhibition
O=C(NCc1ccccc1)[C@@H]1CCCN1C(=O)[C@H]1CCCN1C(=O)c1cccc(Cl)c1 | -3.24% (inactive)
COC(=O)Nc1nc2ccc(C(=O)C3CC3)cc2[nH]1 | -11.2% (inactive)
COC(=O)[C@]12C[C@H](CC(=O)NCCC(C)C)C(=O)N(CCc3ccc(OC)c(OC)c3)C1=C[C@H](C(C)(C)C)O[C@@H]2C | -8.8% (inactive)
N#Cc1cccc(Nc2c3c(nc4ccccc24)CCCC3)c1 | -2.56% (inactive)
CCCN(CCC)CCNC(=O)c1cc2c(C)nc3ccccc3c2o1 | -3.91% (inactive)
CN1C(=O)C2CC(O)C(SC3CC4C(=O)N(C)C(=O)C4CC3O)CC2C1=O (configuration not stated) | -4.52% (inactive)
CCc1cccc(OC2OC(CO)C(O)C(O)C2NC(C)=O)c1 (configuration not stated) | 107% (active)
COC(=O)[C@]12C[C@H](CC(=O)NCCc3ccccc3OC)C(=O)N(Cc3ccccc3)C1=C[C@H](C(C)C)O[C@@H]2C1CC1 | -8.67% (inactive)
Cc1ccc2nc(-c3ccc(CN4CCC(n5cc(-c6ccccc6)[nH]c5=O)CC4)cc3)c(-c3ccccc3)nc2c1 | -15.6% (inactive)
O=C(O)Cn1cnc2c(NCc3ccccc3)ncnc21 | -6.21% (inactive)
CCOC(=O)[C@]12CCC=C1N(Cc1ccco1)C(=O)[C@H](CC(=O)NCc1cccc(C(F)(F)F)c1)C2 | -5.22% (inactive)
CCCN1C(=O)c2[nH]nc(-c3ccccc3)c2C1c1ccccc1 (configuration not stated) | -3.81% (inactive)
COC(=O)Cc1nnn2c1[C@H](C)[C@@H](OC)c1cc(Br)ccc1-2 | -5.26% (inactive)
Cc1cc(OC(=O)c2ccccc2Cl)ccc1N1C(=O)CCC1=O | 66.2% (active)
C[C@H]1CN([C@@H](C)CO)C(=O)CCCn2nncc2CO[C@@H]1CN(C)C(=O)Nc1ccc(N2CCN(C)CC2)cc1 | -5.58% (inactive)
COCCNC(=S)N(C)[C@H]1C[C@H]2c3[nH]c4ccccc4c3CCN2C[C@H]1[C@H](C)O | -5.06% (inactive)
COC(=O)[C@]1(Cc2ccccc2)NC=C(C(=O)c2ccccc2)[C@@H]1c1cccc(OC)c1 | -4.9% (inactive)
COC(=O)[C@]12C[C@H](CC(=O)NCc3ccc(OC)c(OC)c3)C(=O)N(Cc3ccccc3)C1=C[C@H](C(C)C)O[C@@H]2C1CC1 | -11.2% (inactive)
C[C@H](CO)N1C[C@H](C)[C@@H](CN(C)C(=O)Nc2ccccc2F)OCc2cn(nn2)CCCC1=O | -4.14% (inactive)
CCCCCCCCN1C(=O)[C@@H](CC(=O)NCc2ccccc2)C[C@@]2(C(=O)OC)C1=C[C@H](C(C)(C)C)O[C@@H]2C | -8.36% (inactive)
COC(=O)C1=C(C)N(Cc2ccccc2C(F)(F)F)C(=NCc2ccc(OC)cc2)NC1c1cccc(C(F)(F)F)c1 (configuration not stated) | -9.27% (inactive)
